Data on 39 compounds can be found in PubChem BioAssay (EPA / NIEHS).

“And” between values parts separate entries of the source, which are not always exact repeats. Equal values may be shown once. Some structures have more than one record in an assay (separate samples or runs), and their calls can disagree. The source made the active and inactive calls. Rule for the calls: active = hit-call score of the fitted dose curve at least 0.9, where 1 is the maximum; inactive = score below 0.9.

Read-out in this test: Actin alpha 1 (ACTA1), ACTA1 (gene 58)
The test can be described thus: BSK_MyoF_ACTA1: BioMAP Diversity Plus: MyoF Assay for Actin alpha 1 (ACTA1) Biomarker Activity (AID 2284244). As to conditions: primary human lung fibroblasts. The procedure: BSK_MyoF is a cell-based, multiplexed-readout assay that uses lung fibroblasts, […], with measurements taken at 24 hours after chemical dosing in a microplate: 96-well plate.BSK_MyoF_ACTA1 is an assay component measured in the BSK_MyoF assay. It measures a-SMA antibody related to regulation of gene expression using ELISA technology.Data from the assay component BSK_MyoF_ACTA1 was analyzed at the endpoint, BSK_MyoF_ACTA1, in the positive analysis fitting direction relative to DMSO as the negative control and baseline of activity. Using a type of binding reporter, gain or loss-of-signal activity can be used to understand protein changes. To generalize the intended target to other relatable targets, this assay endpoint is annotated to the 'cell adhesion molecules' intended target family, where the subfamily is 'actin'.
The levels of cell surface (or secreted, indicated by the prefix "s") biomarker endpoints were measured by ELISA. Overt cytotoxicity to cells in confluent adherent cultures (all systems other than the BT system) was assessed by measuring total protein levels using sulforhodamine B (SRB) staining in parallel cultures at the time of biomarker measurements, indicated as SRB endpoints. For proliferation assays for adherent cell types, individual cell types are cultured at sub-confluence and relative cell numbers quantified by SRB staining at time points optimized for each system (48 h: 3C and CASM3C systems; 72 h: BT and HDF3CGF systems; 96 h: SAg system). SRB was performed by staining cells with 0.1% SRB after fixation with 10% TCA and reading wells at 560 nm.Viability and proliferation of PBMC (T cells) was quantified by Alamar Blue reduction for the SAg and BT systems. For PBMC viability (referred to as PBMC Cytotoxicity within the assay endpoint names), cells were plated (75,000/well in a 96-well plate) and then chemical samples added for 1 h before addition of activators, SEB and TSST-1 (20 ng/mL final concentration each). Cells were incubated for 90 h. Then, Alamar Blue (20 uL/well) (Invitrogen, Cat DAL1100) was added for 6 h, and the plates were read with a fluorescence microplate reader at 546/580 nm (excitation/emission). For PBMC proliferation, cells were plated and activated as above but incubated for only 16 h prior to addition of Alamar Blue. Plates were read after 6 h.
With `O=S(=O)(O)C(F)(F)C(F)(F)C(F)(F)C(F)(F)C(F)(F)C(F)(F)C(F)(F)F`, the result was inactive.

Turning to `C=CC(=O)OCC(F)(F)C(F)(F)C(F)(F)C(F)(F)C(F)(F)C(F)(F)C(F)(F)F`, the outcome was inactive.

Take `C=CC(F)(F)C(F)(F)C(F)(F)C(F)(F)C(F)(F)C(F)(F)C(F)(F)C(F)(F)F`: the result was inactive.

Take `OCC(F)(F)C(F)(F)C(F)(F)C(F)(F)C(F)(F)C(F)(F)F`: the result was inactive.

As to `FC1CC(F)(F)C(F)(F)C1(F)F` (stereo not given), the result was inactive.

In the case of `CCCCCCCOC(=O)c1ccccc1C(=O)OCCCCCCC`, the result was inactive.

As for `FC(F)(F)C(F)(F)CNCC(F)(F)C(F)(F)F`, the result was inactive.

Take `CCCCNc1ccccc1`: the result was inactive.

For `O=C(CC(=O)C(F)(F)C(F)(F)F)C(F)(F)F`, the outcome was inactive.

For `OCC(F)(F)C(F)(F)C(F)(F)C(F)(F)C(F)(F)C(F)F`, the outcome was inactive.

With `CCN(CC)c1ccc2c(C)cc(=O)oc2c1`, the outcome was inactive.

Turning to `CCc1c(Br)c(Br)c(Br)c(Br)c1Br`, the outcome was inactive.

For the compound `FC(F)(I)C(F)(F)C(F)(F)C(F)(F)I`, the half-maximal activity concentration (AC50) is 48.6 µM (active) and 49 µM (active) and 34.3 µM (active).

Consider `FC(F)(F)C(F)(F)C(F)(F)C(F)(F)C(F)(F)C(F)(F)C(F)(F)I`, for which the AC50 is 3.33 µM (active).

`FC(F)(F)C(F)(F)C(F)(F)C(F)(F)C(F)(F)C(F)(F)C(F)(F)C(F)(F)F`: the outcome was inactive.

For the compound `O=P(O)(O)OCCC(F)(F)C(F)(F)C(F)(F)C(F)(F)C(F)(F)C(F)(F)F`, the result was inactive.

`FC(F)(F)C(F)(F)C(F)(F)C(F)(F)C(F)(F)CCI`: the outcome was inactive.

Regarding `O=C(O)C(F)(F)C(F)(F)F`, the outcome was inactive.

For the compound `OCCCC(F)(F)C(F)(F)C(F)(F)F`, the outcome was inactive.

On to `CC(C)(C)C(=O)CC(=O)C(F)(F)C(F)(F)C(F)(F)F`, for which the outcome was inactive.

Turning to `FC(F)(F)C(F)(F)C(F)(F)C(F)(F)C(F)(F)C(F)(F)C(F)(F)Br`, the result was inactive.

Take `FC(F)(Br)C(F)(F)C(F)(F)C(F)(F)C(F)(F)C(F)(F)Br`: the outcome was inactive.

For the compound `C=CC(=O)OCC(F)(F)C(F)(F)C(F)(F)C(F)(F)COC(=O)C=C`, the half-maximal activity concentration (AC50) was 8.86 µM (active) and 9.38 µM (active).

In the case of `O=C(O)C(F)(F)C(F)(F)C(F)(F)C(F)(F)C(F)(F)C(F)(F)C(F)(F)C(F)(F)Cl`, the half-maximal activity concentration (AC50) was 50.7 µM (active) and 43.8 µM (active).

On to `CCCCCCCCCCCCCCCC[N+](C)(C)Cc1ccccc1`, for which the AC50 is 1.36 µM (active).

On to `C=C(C)C(=O)OCCC(F)(F)C(F)(F)C(F)(F)C(F)(F)C(F)(C(F)(F)F)C(F)(F)F`, for which the result was inactive.

Turning to `FC(F)(F)C(F)(F)C(F)(F)C(F)(F)CCI`, the outcome was inactive.

Take `O=C(O)C=C(C(F)(F)F)C(F)(F)F`: the result was inactive.

For `C=C(C)C(=O)OCC(F)(F)C(F)(F)C(F)(F)C(F)(F)C(F)(F)C(F)(F)C(F)(F)F`, the result was inactive.

For the compound `O=C(O)C(F)(F)C(F)(F)C(F)(F)C(F)(F)C(F)(F)C(F)(F)C(F)(F)C(F)(F)C(F)(F)C(F)F`, the AC50 was 38.1 µM (active) and 36.2 µM (active).

For `CCO[Si](CCC(F)(F)C(F)(F)C(F)(F)C(F)(F)C(F)(F)C(F)(F)F)(OCC)OCC`, the outcome was inactive.

For the compound `O=C(O)C(F)(F)C(F)(F)OC(F)(F)F`, the outcome was inactive.

In the case of `N=C(N)C(F)(F)C(F)(F)C(F)(F)C(F)(F)C(F)(F)C(F)(F)C(F)(F)F`, the result was inactive.

Take `COC(=O)CCC(F)(F)C(F)(F)C(F)(F)C(F)(F)F`: the outcome was inactive.

As to `O=C(O)C(F)(F)C(F)(F)C(F)(F)C(F)(F)C(F)(F)C(F)(F)C(F)(F)C(F)(F)C(F)(F)C(F)(F)C(F)(F)C(F)(F)F`, the outcome was inactive and the half-maximal activity concentration (AC50) is 0.786 µM (active).

As for `C#C[C@]1(O)CC[C@H]2[C@@H]3CCc4cc(OC)ccc4[C@H]3CC[C@@]21C`, the outcome was inactive.

For `Oc1ccc(Nc2ccccc2)cc1`, the outcome was inactive.

Take `Nc1ccc([N+](=O)[O-])cc1O`: the outcome was inactive.

On to `C=CC/C=C/C/C=C/C/C=C/C`, for which the outcome was inactive.

In general, AC50 refers to the midpoint of the concentration-response curve, whichever way the signal moves.
